PubChem BioAssay (NCATS)
Results filed as inconclusive are left out. Active and inactive are the calls of the source. The call rests on the fitted dose curve; in most records, active means well fitted inhibition curve with a large enough effect; inconclusive means small, poorly fitted or top-dose-only effect; inactive means flat fitted curve, though single readings scatter.

Experiments:
Experiment in all cases: Cytotoxic Profiling of Annotated Libraries Using Quantitative High-Throughput Screening (AID 1296008); further: nearly all actives have a fitted effect of over 60% in size
Details in all cases: Five cell lines viability, CellTiter-Glo ATP luminescence, 48-72 h; max response: active compounds read low
[1] = system: CRL-7250
Outline: (§1)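 Cytotoxicity was measured as CellTiter-Glo ATP luminescence, read after 10 min at room temperature. Compound treatment of the cells lasted 48 or 72 hr at 37 degrees Celsius in a qHTS format.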

[2] = system: HEK293
Outline: as §1

[3] = system: HaCat
Outline: as §1

[4] = system: KB-3-1
Outline: as §1

[5] = system: NIH3T3
Outline: as §1
On the % scale 0 is the no-effect control and ±100 the full control effect; potency means the concentration at half of the fitted maximal effect.

Cc1nnc(-c2ccc3occ(-c4ccc(S(C)=O)cc4)c3c2)o1 (stereo not given)
inactive: outcome [1] | max response [2] -3.27% | max response [3] -2.4% | outcome [4] | outcome [5]

OC[C@@]1(O)CO[C@@H](OC[C@H]2O[C@@H](Oc3ccccc3)[C@H](O)[C@@H](O)[C@@H]2O)[C@@H]1O
inactive: outcome [1] | max response [2] -6.8% | outcome [3] | max response [4] 0.107% | outcome [5]

CC1(C)C[C@H]2C=C(C=O)[C@]3(C(=O)O)C[C@]3(C)[C@H]2C1
inactive: max response [1] -0.156% | max response [2] -14% | outcome [3] | max response [4] 6.21% | max response [5] 0.712%

COc1cc(/C=C/C(=O)O[C@@H]2O[C@H](CO)[C@@H](O)[C@H](O)[C@H]2O)ccc1O
inactive: max response [1] 2.76% | outcome [2] | max response [3] 3.8% | max response [4] -1.87% | max response [5] 0.679%

C=C1C(OC(C)=O)C(=O)C2C(C)(C)C(O)CCC2(C)C1CC(OC(C)=O)/C(C)=C/COC(C)=O (stereo not given)
inactive: max response [1] -6.92% | max response [2] -10.7% | outcome [3] | max response [4] 5.46% | max response [5] -4.73%

CC(=O)OCC1OC(OC2COC(OC3COC(OC4C(OC5C(CO)OC(OC6CCC7(C)C(CCC8(C)C7CC=C7C9CC(C)(C)CCC9(C(=O)OC9OC(CO)C(O)C(O)C9OC9OCC(OC%10OCC(O)(CO)C%10O)C(O)C9O)C(O)CC78C)C6(C)C)C(O)C5O)OCC(O)C4O)C(O)C3O)C(O)C2O)C(OC(=O)/C=C/c2ccccc2)C(O)C1OC(C)=O (stereo not given)
inactive: max response [1] 2.77% | max response [2] -18.2% | outcome [3] | max response [4] 4.45% | max response [5] -0.042%

CC1CC(O)/C=C/C(O)/C=C\C(=O)O1 (stereo not given)
inactive: max response [1] 0.731% | max response [2] -11.1% | outcome [3] | outcome [4] | outcome [5]

CC(=O)OC(C)(C)/C=C/C(=O)[C@](C)(O)C1[C@H](O)C[C@@]2(C)[C@@H]3CC=C4[C@@H](C[C@H](O[C@@H]5O[C@H](CO)[C@@H](O)[C@H](O)[C@H]5O)C(=O)C4(C)C)[C@]3(C)C(=O)C[C@]12C (stereo not given in full)
inactive: outcome [1] | max response [2] -17.8% | outcome [3] | max response [4] 1.94% | outcome [5]

CC12CC(O)C(O)C=C1c1cc(O)cc(O)c1C(=O)O2 (stereo not given)
inactive: max response [1] -7.12% | max response [2] -7.31% | outcome [3] | outcome [4] | outcome [5]

COc1cc2c(cc1O)CC(O)(CO)C(CO)C2c1ccc(OC2OC(CO)C(O)C(O)C2O)c(OC)c1 (stereo not given)
inactive: outcome [1] | max response [2] -0.898% | outcome [3] | outcome [4] | outcome [5]

COC(=O)[C@]1(C)CCC[C@@]2(C)[C@@H]3CC[C@@H]4C[C@@]3(CC[C@@H]21)C[C@H]4C(=O)O
inactive: max response [1] -6.63% | max response [2] 0.134% | max response [3] 0.436% | max response [4] 9.78% | outcome [5]

CC(C)=C1C[C@@]2(C)C(=CC1=O)CC[C@@H](O)[C@@H]2C
inactive: max response [1] -13.6% | outcome [2] | max response [3] -1.2% | max response [4] 3.47% | max response [5] -19.7%

C=C(C(=O)O)[C@@H]1CC[C@@]2(C)CCC[C@@](C)(O)[C@@H]2C1
inactive: max response [1] -2.07% | max response [2] -3.93% | outcome [3] | max response [4] 5.56% | max response [5] 1.2%

COc1cc(OC)cc(-c2ccc3c(-c4ccc(F)cc4)[nH]nc3n2)c1
inactive: outcome [1] | max response [2] -28% | outcome [3] | outcome [4] | max response [5] 0.976%

N#Cc1cccc(-c2nc(-c3cccnc3)no2)c1
inactive: max response [1] -3.07% | max response [2] -8.6% | outcome [3] | outcome [4] | outcome [5]

CC[C@@H]1C(=O)O[C@]23C=C[C@@H]4C(C(=O)OC)=CO[C@H](O[C@@H]12)[C@@H]43
inactive: max response [1] -23.4% | max response [2] -18.1% | outcome [3] | max response [4] -9.89% | max response [5] 1.97%

CC(C)CC(=O)NCCn1cc(C(=O)O)c(=O)cc1C(O)c1ccccc1 (stereo not given)
inactive: outcome [1] | max response [2] -11.3% | outcome [3] | outcome [4] | max response [5] 3.17%

COc1cc([C@@H](O[C@@H]2O[C@H](CO)[C@@H](O)[C@H](O)[C@H]2O)[C@@H]2CO[C@H](c3ccc(O)c(OC)c3)[C@H]2CO)ccc1O
inactive: outcome [1] | max response [2] 2.55% | max response [3] 0.823% | max response [4] -3.03% | outcome [5]

COc1cc(C2CC(=O)Nc3c2cc(Br)c2ccccc32)cc(OC)c1OC (stereo not given)
inactive: outcome [1] | max response [2] 1.49% | outcome [3] | outcome [4] | outcome [5]

CC(=O)/C=C/C1(O)C(C)CC(O[C@@H]2O[C@H](CO)[C@@H](O)[C@H](O)[C@H]2O)CC1(C)C (stereo not given in full)
inactive: outcome [1] | max response [2] 1.81% | outcome [3] | outcome [4] | max response [5] -2.62%

O=C(NC1Cc2ccccc2N(C[C@@H](O)CO)C1=O)c1cc2cc(Cl)sc2[nH]1 (stereo not given in full)
inactive: max response [1] -1.76% | max response [3] -0.0172% | max response [4] 3.62% | outcome [5]
active: Potency [2] 16.4 µM
